Screening results as filed in PubChem BioAssay.
beta cell repl: induces beta-cell replication in MIN6 cells | MIN6 cells proliferation, ATPlite luminescence, 48 h; cells starved in 0.2% serum; 100% = growth in 10% serum | AID 2380 | 0.29% of 330,000 active | proliferation, % at 10 µM;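 active = compounds whose signal lies at least 3.5 SD above the mean of all wells on their plate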
OPRM1-OPRD1 ag: agonists of human mu-delta opioid receptor heterodimerization. P35372+P41143. cells, OPRM1-OPRD1 heterodimerization, luminescence. activation, % at 9.3 µM. 0.3% of 340,000 active; in the data active = activation above about 18%
HTR5A ag ctr: counter-screen for OPRM1-OPRD1 agonists: human HTR5A agonism; P47898; HTR5A agonist assay, luminescence, cell-based; activation, % at 9.3 µM; 0.61% of 340,000 active; AID 504692; in the data active = activation mostly above about 9.5%, no sharp cut-off; inactive = mostly below about 7.6%
Target sequence (P47898 whole entry, looked up): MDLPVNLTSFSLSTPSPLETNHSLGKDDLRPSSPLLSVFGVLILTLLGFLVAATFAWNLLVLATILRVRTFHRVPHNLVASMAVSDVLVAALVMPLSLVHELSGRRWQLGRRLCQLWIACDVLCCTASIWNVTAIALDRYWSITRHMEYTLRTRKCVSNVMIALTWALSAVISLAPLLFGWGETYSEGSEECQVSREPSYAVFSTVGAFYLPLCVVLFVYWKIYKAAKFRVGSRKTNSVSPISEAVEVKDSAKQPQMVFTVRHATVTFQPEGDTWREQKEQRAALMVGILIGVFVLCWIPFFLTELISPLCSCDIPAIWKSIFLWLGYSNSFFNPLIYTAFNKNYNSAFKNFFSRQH
V-ATPase pH: alters yeast V-ATPase proton transport | response, % at 10 µM | S. cerevisiae, pHLuorin cytosolic pH fluorescence | 0.37% of 350,000 active | AID 504577; in the data active = response mostly above about 7.3%, no sharp cut-off; inactive = mostly below about 5.4%; also: actives read high
OPRM1-OPRD1 inv: inverse agonist of human OPRM1-OPRD1 heterodimerization; P35372+P41143; cell-based MOR-DOR heterodimer luminescence, inverse agonism; inhibition, % at 9.3 µM; 0.21% of 340,000 active; AID 504357; in the data active = inhibition above about 22%, passing the limit was not always enough
HTR5A inv ag: inverse agonist of human HTR5A in OPRM1-OPRD1 counter-screen; P47898; HTR5A cell line, luminescence, inverse agonism; inhibition, % at 9.3 µM; 0.083% of 340,000 active; AID 504634; in the data active = inhibition mostly above about 23%, no sharp cut-off; inactive = mostly below about 18%
VATPase regulator: yeast V-ATPase proton transport regulation. shares compounds with V-ATPase pH. S. cerevisiae pHLuorin cytosolic pH. response, % at 10 µM. 2% of 980 active. AID 602197; in the data active = response above about 24%
Hits are given with their value. Only some compounds are listed: those with a hit (about 1.7% of all), similar ones and a draw of the others.

`O=S1(=O)N(Cc2ccccc2F)CCCN1Cc1c(F)cccc1Cl` gave beta cell repl inactive, OPRM1-OPRD1 ag inactive, HTR5A ag ctr inactive, V-ATPase pH 9.6, OPRM1-OPRD1 inv inactive, HTR5A inv ag inactive and VATPase regulator inactive.
Screening Cc1cc(Cl)ccc1C(=O)C1CCCN(C(=O)CN2CCOC2=O)C1 (stereo not drawn) returned beta cell repl inactive, OPRM1-OPRD1 ag inactive, HTR5A ag ctr inactive, V-ATPase pH inactive, OPRM1-OPRD1 inv inactive and HTR5A inv ag inactive.
For CCN1CCN(CC(O)COc2ccc(Cl)cc2)CC1 (stereo not drawn) the results were beta cell repl inactive, OPRM1-OPRD1 ag inactive, HTR5A ag ctr inactive, V-ATPase pH inactive, OPRM1-OPRD1 inv inactive and HTR5A inv ag inactive.
Screening COc1cc(NC(=O)C2CCCN2S(=O)(=O)c2ccc3c(c2)CC(C)N3C(C)=O)cc(OC)c1 (stereo not drawn) returned beta cell repl inactive, OPRM1-OPRD1 ag inactive, HTR5A ag ctr inactive, V-ATPase pH 8.5, OPRM1-OPRD1 inv inactive, HTR5A inv ag inactive and VATPase regulator inactive.
O=C(N/N=C/c1ccc(O)cc1O)c1ccncc1 was read as beta cell repl inactive, OPRM1-OPRD1 ag inactive, HTR5A ag ctr inactive, V-ATPase pH 6.8, OPRM1-OPRD1 inv inactive, HTR5A inv ag inactive and VATPase regulator inactive.
Screening CNC(=O)COC(=O)/C=C/c1cccs1 returned beta cell repl inactive, OPRM1-OPRD1 ag inactive, HTR5A ag ctr inactive, V-ATPase pH 9.0, OPRM1-OPRD1 inv inactive, HTR5A inv ag inactive and VATPase regulator inactive.
Screening CCOC(=O)c1n[nH]c2ccccc12 returned beta cell repl inactive, OPRM1-OPRD1 ag inactive, HTR5A ag ctr inactive, V-ATPase pH inactive, OPRM1-OPRD1 inv inactive, HTR5A inv ag inactive and VATPase regulator inactive.
`Cc1n[nH]c(C)c1CS(=O)(=O)c1ccccc1` gave beta cell repl inactive, OPRM1-OPRD1 ag inactive, HTR5A ag ctr inactive, V-ATPase pH 7.3, OPRM1-OPRD1 inv inactive, HTR5A inv ag inactive and VATPase regulator inactive.
Screening CSc1ncccc1C(=O)OCC(=O)N1CCN(S(=O)(=O)c2ccc(C)cc2C)CC1 returned beta cell repl inactive, OPRM1-OPRD1 ag inactive, HTR5A ag ctr inactive, V-ATPase pH inactive, OPRM1-OPRD1 inv inactive and HTR5A inv ag inactive.
For CCC(C)(C)C(=O)Nc1ncc(S(=O)(=O)c2ccc([N+](=O)[O-])cc2)s1 the results were beta cell repl inactive, OPRM1-OPRD1 ag inactive, HTR5A ag ctr inactive, V-ATPase pH inactive, OPRM1-OPRD1 inv inactive and HTR5A inv ag inactive.
`O=C(O)CCC(=O)Nc1nc2nccc(-c3ccccc3)n2n1` gave beta cell repl inactive, OPRM1-OPRD1 ag inactive, HTR5A ag ctr inactive, V-ATPase pH inactive, OPRM1-OPRD1 inv inactive and HTR5A inv ag inactive.
For CCn1c(/C=C/c2c[nH]c3ccccc23)nc2ccccc2c1=O the results were beta cell repl inactive, OPRM1-OPRD1 ag inactive, HTR5A ag ctr inactive, V-ATPase pH inactive, OPRM1-OPRD1 inv inactive and HTR5A inv ag inactive.
Screening CCOc1ncccc1C(=O)Nc1ccccc1N1CCOCC1 returned beta cell repl inactive, OPRM1-OPRD1 ag inactive, HTR5A ag ctr inactive, V-ATPase pH inactive, OPRM1-OPRD1 inv inactive and HTR5A inv ag inactive.
CN(CCO)c1ncnc2c1sc1nc(N3CCOCC3)c3c(c12)CCC3 was read as beta cell repl inactive, OPRM1-OPRD1 ag inactive, HTR5A ag ctr inactive, V-ATPase pH inactive, OPRM1-OPRD1 inv inactive and HTR5A inv ag inactive.
Screening O=C(CSc1nnc(-c2ccccc2)o1)N1CCCC1 returned beta cell repl inactive, OPRM1-OPRD1 ag inactive, HTR5A ag ctr inactive, V-ATPase pH inactive, OPRM1-OPRD1 inv inactive, HTR5A inv ag inactive and VATPase regulator inactive.
`CCc1sc(C(=O)NCc2ccco2)cc1C` gave beta cell repl inactive, OPRM1-OPRD1 ag inactive, HTR5A ag ctr inactive, V-ATPase pH 12.2, OPRM1-OPRD1 inv inactive, HTR5A inv ag inactive and VATPase regulator inactive.
Cc1nn(CC#N)c(=O)n1-c1ccc(Cl)cc1 was read as beta cell repl inactive, OPRM1-OPRD1 ag inactive, HTR5A ag ctr inactive, V-ATPase pH inactive, OPRM1-OPRD1 inv inactive, HTR5A inv ag inactive and VATPase regulator inactive.
O=C(NN=C1C2CC3CC1CC(Cl)(C3)C2)c1ccccn1 was read as beta cell repl inactive, OPRM1-OPRD1 ag inactive, HTR5A ag ctr inactive, V-ATPase pH inactive, OPRM1-OPRD1 inv inactive and HTR5A inv ag inactive.
Screening CN1CCc2c(sc(N)c2C(=O)O)C1 returned beta cell repl inactive, OPRM1-OPRD1 ag inactive, HTR5A ag ctr inactive, V-ATPase pH 9.6, OPRM1-OPRD1 inv inactive, HTR5A inv ag inactive and VATPase regulator inactive.
`Cc1cc(NC(=O)/C=C/c2ccc(F)cc2)n(-c2nc3ccccc3[nH]2)n1` gave beta cell repl inactive, OPRM1-OPRD1 ag inactive, HTR5A ag ctr inactive, V-ATPase pH inactive, OPRM1-OPRD1 inv inactive and HTR5A inv ag inactive.
Screening O=S(=O)(c1ccc(F)cc1)N1CCN(CC(O)COCC2CCCO2)CC1 (stereo not drawn) returned beta cell repl inactive, OPRM1-OPRD1 ag inactive, HTR5A ag ctr inactive, V-ATPase pH 9.8, OPRM1-OPRD1 inv inactive, HTR5A inv ag inactive and VATPase regulator inactive.
`Cc1ccc(CNC(=O)CS(=O)(=O)Cc2nc(-c3ccc(C)cc3)oc2C)cc1` gave beta cell repl inactive, OPRM1-OPRD1 ag inactive, HTR5A ag ctr inactive, V-ATPase pH inactive, OPRM1-OPRD1 inv inactive and HTR5A inv ag inactive.
Screening COc1ccc2cc(S(=O)(=O)N3CCN(C)CC3)ccc2c1 returned beta cell repl inactive, OPRM1-OPRD1 ag inactive, HTR5A ag ctr inactive, V-ATPase pH 13, OPRM1-OPRD1 inv inactive, HTR5A inv ag inactive and VATPase regulator inactive.
`Cc1onc(-c2c(F)cccc2Cl)c1C(=O)OCC(=O)N(C)c1ccccc1` gave V-ATPase pH inactive.
`COc1cccc(CN2CCC(n3nccc3NC(=O)CCCc3ccccc3)CC2)c1O` gave beta cell repl inactive, OPRM1-OPRD1 ag inactive, HTR5A ag ctr inactive, V-ATPase pH inactive, OPRM1-OPRD1 inv inactive and HTR5A inv ag inactive.
`CCN(CCO)C(=O)CC1C(=O)NCCN1Cc1c(F)cccc1Cl` (stereo not drawn) gave beta cell repl inactive, OPRM1-OPRD1 ag inactive, HTR5A ag ctr inactive, V-ATPase pH inactive, OPRM1-OPRD1 inv inactive and HTR5A inv ag inactive.
`Cc1ccsc1CN(C)CC(=O)Nc1cccc(S(=O)(=O)N(C)c2ccccc2)c1` gave beta cell repl inactive, OPRM1-OPRD1 ag inactive, HTR5A ag ctr inactive, V-ATPase pH inactive, OPRM1-OPRD1 inv inactive and HTR5A inv ag inactive.
COC(=O)C1=NNC(C(=O)OC)C1c1ccccc1 (stereo not drawn) was read as OPRM1-OPRD1 ag inactive, HTR5A ag ctr inactive, V-ATPase pH 16.9, OPRM1-OPRD1 inv inactive, HTR5A inv ag inactive and VATPase regulator inactive.
`O=C(CSc1nnc(-c2ccccc2)o1)N1CCCCC1` gave beta cell repl inactive, OPRM1-OPRD1 ag inactive, HTR5A ag ctr inactive, V-ATPase pH inactive, OPRM1-OPRD1 inv inactive, HTR5A inv ag inactive and VATPase regulator inactive.
CCOc1ccc(NC(=O)/C(C#N)=C/c2cn(CC(=O)O)c3ccccc23)cc1 was read as beta cell repl inactive, OPRM1-OPRD1 ag inactive, HTR5A ag ctr inactive, V-ATPase pH 7.1, OPRM1-OPRD1 inv inactive, HTR5A inv ag inactive and VATPase regulator inactive.
COc1ccc(CNC(=O)C(=O)NCC2CCCN2S(=O)(=O)c2cccs2)cc1 (stereo not drawn) was read as beta cell repl inactive, OPRM1-OPRD1 ag inactive, HTR5A ag ctr inactive, V-ATPase pH inactive, OPRM1-OPRD1 inv inactive and HTR5A inv ag inactive.
